From PubChem BioAssay AID2732 (Emory University Molecular Libraries Screening Center, 2010)
Among all 220,000 compounds or so, about 8,200 (3.7%) were called active. What follows is part of a selection rich in actives, with near analogues and random picks from the rest. Values without a mark were called inactive.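 Rule for the calls: active = compounds that reduced the stress-induced luciferase reporter signal by more than about 70% of percent inhibition (limit read from the data); inactive = the rest.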

assay: inhibitors of CHOP promoter induction, primary screen, cell-based, unfolded protein response, luciferase reporter (AID 2732); details: CHO-K1 CHOP-promoter luciferase, tunicamycin-induced, 15-18 h; at 10 µM; hits give high values;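 note: 0% = tunicamycin plus vehicle and 100% = wells without tunicamycin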

SMILES	inhibition
O=C(CCNS(=O)(=O)c1ccccc1)Nc1ccc(Cl)cc1C(=O)c1ccccc1	-12.3%
COc1cc(C(c2c(O)c3ccccc3oc2=O)c2c(C)n(C)n(-c3ccccc3)c2=O)ccc1O (stereo not given)	8.54%
CC(=C1C(=O)c2ccccc2C1=O)N1CCN(CCN=Cc2c(O)n(C)c(=O)n(C)c2=O)CC1	-9.11%
CCOC(=O)c1ncn2c1[C@@H]1CCCN1C(=O)c1cc(OC)ccc1-2	-1.91%
O=C(COC(=O)c1ccccc1)Nc1ccc(Cl)cc1C(=O)c1ccccc1	80.1% (active)
Cc1ccc(CN2CCCC(C(=O)c3ccc4c(c3)OCO4)C2)cc1C (stereo not given)	-2.37%
Cc1ccc(-n2c(C)cc(/C=C3\C(=O)NC(=O)N(C)C3=O)c2C)cc1C	78.5% (active)
COc1ccc(CN2C(=O)NC(=O)/C(=C\c3ccc(OC)c(OC)c3OC)C2=O)cc1	-5.09%
CCCCn1c(O)c(C(CC)=NCc2ccco2)c(=O)[nH]c1=O	6.6%
COC(=O)N(c1ccc(OC)cc1)P1(=S)OCCC(C)O1 (stereo not given)	-1.61%
CC1(C)Cc2c(C#N)c(N3CCNCC3)nc(-c3ccco3)c2CS1	3.49%
CC(c1ccccc1)(c1ccccc1)c1ccncc1	34.4%
CCCCCCN=C(CC)c1c(O)n(CCCC)c(=O)[nH]c1=O	106% (active)
CCOP(=O)(OCC)C(O)c1ccc(OC)cc1OC (stereo not given)	1.95%
CC(=O)N1CN2CN(C(C)=O)CC(C(=O)c3ccc(Br)cc3)(C2)C1	5.64%
CCCCCCCCCCCCn1ccc(=N)cc1	90.9% (active)
O=C(O)C1C2CCC(O2)C1C(=O)O (stereo not given)	-11.8%
O=C(O)COc1ccccc1/C=C1\C(=O)NC(=O)N(CCC2=CCCCC2)C1=O	-7.81%
Cn1c(O)c(C(=Nc2ccc(F)cc2)c2ccccc2)c(=O)n(C)c1=O	2.66%
COc1ccc2c(c1O)-c1cccc3c1[C@@H](C2)N(C)CC3	-0.63%
Cc1ccc(-n2c(-c3ccc([N+](=O)[O-])cc3)nc3ccccc3c2=O)cc1	-10.7%
C=CCN1CCC2(C)c3cc(O)ccc3CC1[C@@H]2C (stereo not given in full)	9.89%
CCC1(C)CC(CCNCc2ccc(N(C)C)cc2)(c2ccc(F)cc2)CCO1 (stereo not given)	8.31%

SMILES	inhibition
O=c1[nH]c(=O)n(CCc2ccccc2)c(O)c1/C=N/N1CCOCC1	-18.4%
O=c1[nH]c(=O)n(CCc2ccc(F)cc2)c(O)c1/C=N/N1CCCCC1	3.76%
CCCCCn1c(=O)c(C(=O)Nc2c(C)n(C)n(-c3ccccc3)c2=O)c(O)c2ccccc21	89.7% (active)
O=C1NC(=O)N(CCc2ccc(F)cc2)C(=O)/C1=C/C=C/c1ccccc1	79.8% (active)
CCN1c2nc3c(C)cccn3c(=O)c2CC2(C(=O)N(C)C(=O)N(C)C2=O)C1C (stereo not given)	6.18%
CCCCCn1c(=O)c(C(=O)NCc2ccccn2)c(O)c2ccccc21	40.5%
COc1ccc(-n2c(-c3ccccc3)nc3ccccc3c2=O)cc1	-0.77%
COc1ccc(NC(=O)c2cn(CCC#N)nc2-c2ccc([N+](=O)[O-])cc2)cc1	-2.78%
CCCCC(=O)N/N=C/c1c(O)n(-c2ccccc2)c(=O)[nH]c1=O	-1.28%
Cc1ccnc(-n2c(C)cc(/C=C3\C(=O)NC(=S)N(C)C3=O)c2C)c1	-16.7%
COc1ccc(NC(=O)N2CCC3(CC2)OCCO3)c(OC)c1	18.7%
O=C(CSC1c2ccccc2-c2ccccc21)N/N=C/c1ccccc1	97.3% (active)
CCC(=NCCCO)c1c(O)n(-c2ccc(OC)cc2)c(=O)[nH]c1=O	14.6%
CCC(=O)CC(c1ccc([N+](=O)[O-])cc1)c1c(O)c2ccccc2oc1=O (stereo not given)	-16.6%
Cc1ccc2c(c1)C1CN(C)CCC1N2C(=O)Cn1nnc(-c2ccccc2F)n1 (stereo not given)	3.99%
CC(=O)c1c(O)c(C)c(O)c(Cc2c(O)c3c(c(C(=O)/C=C/c4ccccc4)c2O)OC(C)(C)C=C3)c1O	-9.85%
O=C1NC(=O)N(Cc2ccco2)C(=O)/C1=C\c1ccc(-c2ccc(F)cc2)o1	4.85%
CN(C)CC1Oc2ccccc2OC1(O)c1ccccc1 (stereo not given)	88.8% (active)
CN(C)c1ccc(/C=C2\CC3C4CC=C5CC(O)CCC5(C)C4CCC3(C)C2=O)cc1 (stereo not given)	96% (active)
Cc1cc(C=C2C(=O)NC(=O)NC2=O)c(C)n1-c1ccncc1	16.7%
CN1CCN(C(=S)SCC(=O)Nc2ccc(Cl)cc2C(=O)c2ccccc2)CC1	35%
CCN1CCN(c2ccc([N+](=O)[O-])cc2C#N)CC1	8.37%
